Test results published in PubChem BioAssay (NCI).
This is part of a sample that, as a whole, favours compounds with a hit. Of some 83,000 tested, about 20% had one in any assay.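 Growth was measured after 48 h exposure to one concentration of compound in 96-well plates. Values under 10 count as active.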 Values without a mark were called inactive. Activity calls are given as the source filed them.

Tested on: MDA-MB-468 breast
Experiment: NCI-60 one-dose screen, 48 h (100 = growth as untreated, 0 = no growth, -100 = all killed)
Settings: 10 µM unless noted

| Compound | growth |
| --- | --- |
| Cc1nc2sc(C(=O)Nc3cccc4ccccc34)c(N)c2cc1C(=O)/C=C/c1ccccc1 | -3.46% (active) |
| O=C1CCCN1c1cccc2cccnc12 | 98.8% |
| Cc1cc2c(c(C)c1Cl)C(=O)/C(=C/c1ccco1)O2 | -2.58% (active) |
| O=C(COc1ccc(Cl)cc1)N1CCN(Cc2ccc3c(c2)OCO3)CC1 | 98.5% |
| Cc1ccc(C)c(-c2csc(Nc3ccc(C)c(C)c3)n2)c1 | 14.5% |
| COc1ccc(Nc2[nH]n(C3=Nc4ccccc4Sc4ccccc43)c(=O)c2C#N)cc1 | -3.96% (active) |
| Cc1nc(Nc2ccc(Cl)cc2)c2cnn(-c3ccccc3)c2n1 | 98.3% |
| Cc1ccc(-c2[nH][nH]c(=O)c2-c2nc3ccccc3s2)cc1 | 98.1% |
| COc1cc(/C=C2\C(=O)Nc3ccccc32)ccc1OCc1ccc(Cl)cc1 | 102% |
| Cc1cccc(/C=C2\CN(C(=O)OC(C)(C)C)C/C(=C\c3cccc(C)c3)C2=O)c1 | 103% |
| CN(O)c1nc(N(C)O)nc(N2CCOCC2)n1 | -6.58% (active) |
| COc1cc2c(cc1O)C(=O)CCCC2 | 87.3% |
| OC(c1cc(-c2ccccc2)nc2ccc(Cl)cc12)C1CCCCN1 (stereo unspecified) | -17.1% (active) |
| CCc1nc(C(N)=O)c(Nc2ccc(N3CCC(N4CCN(C)CC4)CC3)c(OC)c2)nc1NC1CCOCC1 | 69.7% |
| COc1ccc(N2CCN(S(=O)(=O)c3oc(-c4ccccc4)nc3C#N)CC2)cc1 | 79.6% |
| S=c1nn[nH]n1C1CCCCC1 | 125% |
